Source: PubChem BioAssay (EPA / NIEHS)
Results filed as inconclusive are left out. Activity calls are given as the source filed them. The calls were made as follows: active = hit-call score of the fitted dose curve at least 0.9, where 1 is the maximum; inconclusive = response in the unintended direction; inactive = score below 0.9.

Tested on: not listed separately
Assay: IUF_NPC1_cytotoxicity_72hr: Cytotoxicity Assessment at 72 hours in the Leibniz Research Institute for Environmental Medicine (IUF) Neural Progenitor Cell Proliferation Assay (NPC1) (AID 2284332);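 also: rising LDH signal means more cytotoxicity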
Procedure, shortened: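 hNPC spheres (fetal brain, gestational week 16-19) grown under proliferative EGF/FGF conditions, pH 7.2-7.6, were treated continuously for 72 h. Cytotoxicity came from LDH-coupled resazurin fluorescence in each well's supernatant.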

Row | SMILES | outcome
1 | O=S1(=O)OCC2C(CO1)C1(Cl)C(Cl)=C(Cl)C2(Cl)C1(Cl)Cl (stereo unspecified) | inactive
2 | CO/N=C(/C(=O)OC)c1ccccc1COc1ccccc1C | inactive
3 | CCOc1ccc(C(C)(C)COCc2cccc(Oc3ccccc3)c2)cc1 | inactive
4 | CC(C)(C)c1ccccc1OP(=O)(Oc1ccccc1)Oc1ccccc1 | inactive
5 | O=C(O)C(F)(OC(F)(F)C(F)(F)C(F)(F)F)C(F)(F)F (stereo unspecified) | inactive
6 | O=P(Oc1ccccc1)(Oc1ccccc1)Oc1ccccc1 | inactive
7 | CCOP(=S)(OCC)SCSCC | inactive
8 | CCCCOCCOP(=O)(OCCOCCCC)OCCOCCCC | inactive

Tested on: not listed separately
Assay: CCTE_Mundy_HCI_iCellGluta_NOG_NeuronCount: CCTE's Neurite Outgrowth Assay in iCellGluta cells for Neuron Count, Mundy Lab (AID 2284340);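 also: cells fixed about 48 h after compound addition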
Protocol: CCTE_Mundy_HCI_iCellGluta_NOG is a multiplexed, cell-based-readout assay that uses iCell GlutaNeurons from FUJIFILM Cellular Dynamics, Inc. (FCDI), human glutamatergic enriched neurons derived from induced pluripotent stem (iPS) cells, with measurements taken at 50.33 hours after chemical dosing in a microplate: 96-well plate.CCTE_Mundy_HCI_iCellGluta_NOG_NeuronCount is one of four components of the CCTE_Mundy_HCI_iCellGluta_NOG assay. It measures cell viability related to number of neurons using High Content Imaging of fluorescently labelled markers.Data from the assay component CCTE_Mundy_HCI_iCellGluta_NOG_NeuronCount was analyzed at the endpoint CCTE_Mundy_HCI_iCellGluta_NOG_NeuronCount in the positive analysis fitting direction relative to DMSO as the negative control and baseline of activity. Using a type of viability reporter, loss-of-signal activity can be used to understand developmental effects.
Exposure starts 2 hours post-plating by adding 10 ul of the working solution to 90 ul of media in the wells for a 1/10 dilution. Forty-eight hours after chemical treatment cells are fixed by direct addition of 100 ul of warm (37C) Dulbecco's phosphate buffered saline (DPBS) fixative solution containing 8% paraformaldehyde, 8% sucrose, and 0.1% of 3 mg/ml Hoechst 33342 into each well. Primary antibodies are prepared by dilution in Immunocytochemical Staining Buffer (ISB), 10X Dulbecco's PBS, 0.1% Saponin, 5% Bovine Serum Albumin, 0.5% NaN3 (Sodium Azide) and betaIII-tubulin (rabbit anti-betaIII-tubulin, 1:800) followed by Alexa Fluor-488 secondary (1:500) to label neuronal cell bodies and neurites. A Cellomics ArrayScan VTi HCS Reader is used for automated image acquisition and analysis of neurite outgrowth.

Row | SMILES | AC50 | outcome
9 | CO/N=C(/C(=O)OC)c1ccccc1COc1ccccc1C | 31.4 µM (active) | –
10 | CCOc1ccc(C(C)(C)COCc2cccc(Oc3ccccc3)c2)cc1 | – | inactive
11 | O=C(O)C(F)(F)OC(F)(F)C(F)(F)OC(F)(F)C(=O)O | – | inactive
12 | O=C(O)C(F)(OC(F)(F)C(F)(F)C(F)(F)F)C(F)(F)F (stereo unspecified) | – | inactive
13 | FC(F)(F)C(F)(C(F)(F)F)C(F)(F)C(F)(F)CC1CO1 (stereo unspecified) | – | inactive
14 | O=C(O)C(F)(F)OC(F)(F)C(F)(F)OC(F)(F)F | – | inactive
15 | CCOP(=S)(OCC)SCSCC | – | inactive
16 | OCC(F)(F)OC(F)(F)C(F)(F)OC(F)(F)C(F)(F)OC(F)(F)F | – | inactive
17 | O=C(O)C=CC(F)(C(F)(F)F)C(F)(F)F | – | inactive

Tested on: not listed separately
Assay: CCTE_Mundy_HCI_iCellGluta_NOG_NeuriteCount: CCTE's Neurite Outgrowth Assay in iCellGluta cells for Neurite Count, Mundy Lab (AID 2284342);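 also: chemical exposure about 48 hours starting 2 hours after plating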

Row | SMILES | AC50 | outcome
18 | CO/N=C(/C(=O)OC)c1ccccc1COc1ccccc1C | 28.7 µM (active) | –
19 | CCOc1ccc(C(C)(C)COCc2cccc(Oc3ccccc3)c2)cc1 | – | inactive
20 | O=C(O)C(F)(F)OC(F)(F)C(F)(F)OC(F)(F)C(=O)O | – | inactive
21 | O=C(O)C(F)(OC(F)(F)C(F)(F)C(F)(F)F)C(F)(F)F (stereo unspecified) | – | inactive
22 | FC(F)(F)C(F)(C(F)(F)F)C(F)(F)C(F)(F)CC1CO1 (stereo unspecified) | – | inactive
23 | O=C(O)C(F)(F)OC(F)(F)C(F)(F)OC(F)(F)F | – | inactive
24 | CCOP(=S)(OCC)SCSCC | – | inactive
25 | OCC(F)(F)OC(F)(F)C(F)(F)OC(F)(F)C(F)(F)OC(F)(F)F | – | inactive
26 | O=C(O)C=CC(F)(C(F)(F)F)C(F)(F)F | – | inactive
27 | C=CC(=O)OCC(F)(F)C(F)F | – | inactive

Tested on: SERPINA7 (gene 6906)
Assay: CCTE_GLTED_hTBG: CCTE's human Thyroxine-binding Globulin (TBG) Inhibition Assay, Great Lakes Toxicology and Ecology Division (GLTED) Lab (AID 2284343);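 also: active chemicals lower fluorescence versus DMSO baseline by displacing probe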
Procedure, shortened: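 Measures how far test chemicals displace ANSA bound to purified human TBG. The read-out is fluorescence at 380 nm excitation and 475 nm emission, taken after 2 h of incubation.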

Row | SMILES | AC50 | outcome
28 | CO/N=C(/C(=O)OC)c1ccccc1COc1ccccc1C | 34.2 µM (active) | –
29 | CCCCCCCc1ccc(O)cc1 | 18.5 µM (active) | –
30 | O=[N+]([O-])c1ccc(Cl)c(Cl)c1 | – | inactive
31 | CCOc1ccc(C(C)(C)COCc2cccc(Oc3ccccc3)c2)cc1 | – | inactive
32 | CCCCC(CC)COP(=O)(Oc1ccccc1)Oc1ccccc1 (stereo unspecified) | 4.21 µM (active) | –
33 | CCCCc1ccc(O)cc1 | 63 µM (active) | –
34 | CCOP(=S)(Oc1ccc([N+](=O)[O-])cc1)c1ccccc1 (stereo unspecified) | 1.84 µM (active) | –
35 | CCCN(CCC)c1c([N+](=O)[O-])cc(C(C)C)cc1[N+](=O)[O-] | 11.7 µM (active) | –
36 | COC(=O)C(F)(F)C(F)(F)OC(F)(C(F)(F)F)C(F)(F)OC(F)=C(F)F (stereo unspecified) | 22.3 µM (active) | –
37 | O=P(Oc1ccccc1)(Oc1ccccc1)Oc1ccccc1 | 3.18 µM (active) | –
38 | CCOP(=S)(OCC)SCSCC | 24.7 µM (active) | –
39 | c1ccc(OP(Oc2ccccc2)Oc2ccccc2)cc1 | – | inactive
40 | OCC(F)(F)OC(F)(F)C(F)(F)OC(F)(F)C(F)(F)OC(F)(F)CO | 44.1 µM (active) | –
41 | CCC(C)(C)c1ccc(O)cc1 | 50 µM (active) | –
